Source: PubChem BioAssay AID1159580 (chemical genetic matrix, 2015)
Where “and” joins values, the source holds several entries; their conditions need not be identical. Equal values may be shown once. Among all 5,500 compounds or so, about 2,000 (36%) were called active. Roughly 18% stayed inconclusive and do not appear here. No stated cut-off is given here; in the data, active means normalized growth mostly below about 0.91 (no sharp cut-off); inconclusive means no clear call, values can overlap the other calls; inactive means mostly above about 0.92. This is one part of the list.

Experiment: chemical genetic growth profiling, strain panel (AID 1159580);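 further: tested at 20 µM; growth read once vehicle control cultures reached saturation at 30 °C; 1 = growth at the plate median or of vehicle wells; lower values mean less growth of the strain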
Conditions: S. cerevisiae deletion strains, growth OD

Measured: normalized growth

Oc1ccc(Cl)c2cccnc12
active: locus YAL021C, strain ccr4, active compounds read low 0.0729 | locus YAL026C, strain drs2, active compounds read low 0.0768 | locus YAL030W, strain snc1, active compounds read low 0.0588 | locus YBL061C, strain skt5, active compounds read low 0.0618 | locus YBR009C, strain hhf1, active compounds read low 0.0586 | locus YBR021W, strain FUR4, active compounds read low 0.11 | locus YBR023C, strain chs3, active compounds read low 0.0665 | locus YBR171W, strain sec66, active compounds read low 0.0765 | locus YBR229C, strain ROT2, active compounds read low 0.0466 | locus YBR231C, strain swc5, active compounds read low 0.0699 | locus YBR279W, strain paf1, active compounds read low 0.0591 | locus YCL011C, strain gbp2, active compounds read low 0.0563 | locus YCL016C, strain dcc1, active compounds read low 0.119 | locus YCL029C, strain bik1, active compounds read low 0.0654 | locus YCL069W, strain vba3, active compounds read low 0.0931 | locus YCR088W, strain abp1, active compounds read low 0.0863 | locus YDL005C, strain med2, active compounds read low 0.14 | locus YDL035C, strain GPR1, active compounds read low 0.0492 | locus YDL040C, strain nat1, active compounds read low 0.169 | locus YDL074C, strain BRE1, active compounds read low 0.0799 | locus YDL101C, strain DUN1, active compounds read low 0.0585 | locus YDL185W, strain tfp1, active compounds read low 0.0618 | locus YDL192W, strain arf1, active compounds read low 0.0648 | locus YDR001C, strain nth1, active compounds read low 0.113 | locus YDR069C, strain doa4, active compounds read low 0.0629 | locus YDR101C, strain arx1, active compounds read low 0.0618 | locus YDR137W, strain rgp1, active compounds read low 0.102 | locus YDR159W, strain sac3, active compounds read low 0.284 | locus YDR162C, strain NBP2, active compounds read low 0.0481 | locus YDR195W, strain ref2 0.112 | locus YDR297W, strain sur2, active compounds read low 0.0577 | locus YDR318W, strain mcm21, active compounds read low 0.0654 | locus YDR334W, strain swr1, active compounds read low 0.0718 | locus YDR335W, strain msn5, active compounds read low 0.0632 | locus YDR388W, active compounds read low 0.0579 | locus YDR392W, strain spt3, active compounds read low 0.12 | locus YDR502C, strain sam2, active compounds read low 0.0635 | locus YEL003W, strain gim4, active compounds read low 0.0561 | locus YEL037C, strain rad23, active compounds read low 0.0834 | locus YEL061C, strain CIN8 (second series), active compounds read low 0.113 | locus YEL061C, strain CIN8, active compounds read low 0.0497 | locus YER015W, strain faa2, active compounds read low 0.0605 | locus YER016W, strain bim1, active compounds read low 0.0613 | locus YER110C, active compounds read low 0.0829 | locus YER111C, strain swi4, active compounds read low 0.0714 | locus YER155C, strain BEM2 (second series), active compounds read low 0.0997 | locus YER155C, strain BEM2, active compounds read low 0.0681 | locus YER167W, strain BCK2, active compounds read low 0.0524 | locus YFR010W, strain ubp6, active compounds read low 0.0733 | locus YGL078C, strain dbp3, active compounds read low 0.0711 | locus YGL086W, strain mad1, active compounds read low 0.0668 | locus YGL167C, strain pmr1, active compounds read low 0.0738 | locus YGL173C, strain kem1, active compounds read low 0.0702 | locus YGL227W, strain vid30, active compounds read low 0.128 | locus YGL240W, strain doc1, active compounds read low 0.0706 | locus YGL248W, strain PDE1, active compounds read low 0.0483 | locus YGL253W, strain hxk2, active compounds read low 0.0835 | locus YGR078C, strain PAC10, active compounds read low 0.0502 | locus YGR135W, strain pre9, active compounds read low 0.066 | locus YGR252W, strain gcn5, active compounds read low 0.174 | locus YHR013C, strain ard1, active compounds read low 0.101 | locus YHR027C, strain rpn1, active compounds read low 0.0624 | locus YHR030C, strain SLT2, active compounds read low 0.0509 and 0.106 | locus YHR079C, strain IRE1 (second series), active compounds read low 0.0587 | locus YHR079C, strain IRE1, active compounds read low 0.127 | locus YHR094C, strain hxt1, active compounds read low 0.0631 | locus YHR129C, strain ARP1, active compounds read low 0.0599 | locus YHR142W, strain chs7, active compounds read low 0.0877 | locus YHR200W, strain rpn10, active compounds read low 0.0662 | locus YIL066C, strain RNR3, active compounds read low 0.0495 | locus YIL073C, strain SPO22, active compounds read low 0.111 | locus YIL125W, strain kgd1, active compounds read low 0.0705 | locus YIR030C, strain dcg1, active compounds read low 0.0597 | locus YJL092W, strain hpr5, active compounds read low 0.0945 | locus YJL095W, strain BCK1 (second series), active compounds read low 0.0605 | locus YJL095W, strain BCK1, active compounds read low 0.0616 and 0.0998 | locus YJL115W, strain asf1, active compounds read low 0.146 | locus YJL129C, strain trk1, active compounds read low 0.0826 | locus YJL134W, strain LCB3, active compounds read low 0.0525 | locus YJL154C, strain vps35, active compounds read low 0.102 | locus YJL164C, strain tpk1, active compounds read low 0.0587 | locus YJL166W, strain qcr8, active compounds read low 0.059 | locus YJL168C, strain set2, active compounds read low 0.0636 | locus YJL187C, strain SWE1 (second series), active compounds read low 0.0476 | locus YJR043C, strain POL32, active compounds read low 0.0636 | locus YJR066W, strain TOR1, active compounds read low 0.0218 | locus YKL009W, strain mrt4, active compounds read low 0.0954 | locus YKL068W, active compounds read low 0.0759 | locus YKL085W, strain MDH1 (second series), active compounds read low 0.0618 | locus YKL085W, strain MDH1, active compounds read low 0.0618 | locus YKL160W, strain elf1, active compounds read low 0.082 | locus YKR001C, strain vps1, active compounds read low 0.0627 | locus YKR026C, strain gcn3, active compounds read low 0.122 | locus YKR091W, strain srl3, active compounds read low 0.135 | locus YLL001W, strain dnm1, active compounds read low 0.0833 | locus YLL026W, active compounds read low 0.0593 | locus YLL041C, strain sdh2, active compounds read low 0.065 | locus YLR027C, strain aat2, active compounds read low 0.0538 | locus YLR039C, strain RIC1, active compounds read low 0.0942 | locus YLR058C, strain SHM2, active compounds read low 0.0495 | locus YLR102C, strain apc9, active compounds read low 0.0664 | locus YLR113W, strain HOG1, active compounds read low 0.168 | locus YLR221C, strain rsa3, active compounds read low 0.0599 | locus YLR258W, strain gsy2, active compounds read low 0.0596 | locus YLR262C, strain YPT6 (second series), active compounds read low 0.108 | locus YLR262C, strain YPT6, active compounds read low 0.103 | locus YLR268W, strain sec22, active compounds read low 0.0689 | locus YLR320W, strain mms22, active compounds read low 0.0776 | locus YLR330W, strain CHS5, active compounds read low 0.0512 | locus YLR342W, strain FKS1 (second series), active compounds read low 0.0673 | locus YLR342W, strain FKS1, active compounds read low 0.0668 | locus YLR357W, strain rsc2, active compounds read low 0.203 | locus YLR370C, strain arc18, active compounds read low 0.0765 | locus YLR371W, strain rom2, active compounds read low 0.066 | locus YLR384C, strain iki3, active compounds read low 0.0582 | locus YLR418C, strain cdc73, active compounds read low 0.0923 | locus YML016C, strain PPZ1, active compounds read low 0.0462 | locus YML032C, strain rad52, active compounds read low 0.0754 | locus YML120C, strain ndi1, active compounds read low 0.0565 | locus YML124C, strain tub3, active compounds read low 0.0612 | locus YMR058W, strain fet3, active compounds read low 0.0641 | locus YMR078C, strain ctf18, active compounds read low 0.0785 | locus YMR125W, strain sto1, active compounds read low 0.244 | locus YMR129W, active compounds read low 0.0599 | locus YMR205C, strain PFK2, active compounds read low 0.12 | locus YMR223W, strain ubp8, active compounds read low 0.0681 | locus YMR231W, strain pep5, active compounds read low 0.0661 | locus YMR263W, strain SAP30, active compounds read low 0.0554 | locus YMR307W, strain GAS1, active compounds read low 0.132 | locus YNL067W, strain RPL9B, active compounds read low 0.049 | locus YNL071W, strain lat1, active compounds read low 0.0622 | locus YNL183C, strain NPR1, active compounds read low 0.0694 | locus YNL209W, strain ssb2, active compounds read low 0.0567 | locus YNL233W, strain BNI4, active compounds read low 0.0547 | locus YNL248C, strain rpa49, active compounds read low 0.194 | locus YNL250W, strain rad50, active compounds read low 0.0731 | locus YNL271C, strain bni1, active compounds read low 0.0769 | locus YNL298W, strain CLA4, active compounds read low 0.076 | locus YNL307C, strain MCK1, active compounds read low 0.0703 | locus YNL322C, strain KRE1 (second series), active compounds read low 0.0667 | locus YNL322C, strain KRE1, active compounds read low 0.0462 | locus YNR049C, strain mso1, active compounds read low 0.0954 | locus YNR052C, strain pop2, active compounds read low 0.065 | locus YOL006C, strain TOP1, active compounds read low 0.117 | locus YOL147C, strain pex11, active compounds read low 0.0602 | locus YOR001W, strain rrp6, active compounds read low 0.0711 | locus YOR061W, strain CKA2, active compounds read low 0.0478 | locus YOR069W, strain VPS5, active compounds read low 0.0472 | locus YOR070C, strain gyp1, active compounds read low 0.0596 | locus YOR080W, strain dia2, active compounds read low 0.0638 | locus YOR083W, strain WHI5, active compounds read low 0.0897 | locus YOR106W, strain vam3, active compounds read low 0.0664 | locus YOR136W, strain idh2, active compounds read low 0.0784 | locus YOR144C, strain elg1, active compounds read low 0.0595 | locus YOR184W, strain ser1, active compounds read low 0.0724 | locus YOR231W, strain MKK1, active compounds read low 0.115 | locus YOR265W, strain rbl2, active compounds read low 0.0564 | locus YOR270C, strain vph1, active compounds read low 0.131 | locus YOR290C, strain snf2, active compounds read low 0.0717 | locus YOR316C, strain cot1, active compounds read low 0.0637 | locus YPL051W, strain arl3, active compounds read low 0.062 | locus YPL055C, strain LGE1, active compounds read low 0.0714 | locus YPL078C, strain atp4, active compounds read low 0.0623 | locus YPL106C, strain sse1, active compounds read low 0.096 | locus YPL240C, strain hsp82, active compounds read low 0.083 | locus YPL256C, strain CLN2, active compounds read low 0.129 | locus YPR119W, strain clb2, active compounds read low 0.0694 | locus YPR141C, strain kar3, active compounds read low 0.0792 | locus YPR163C, strain tif3, active compounds read low 0.0744 | locus YPR167C, strain met16, active compounds read low 0.0645 | strain wtn01, active compounds read low 0.0639
